PD-1 reverse act – activators reversing PD-1 mediated T-cell inhibition | primary human CD4 T cells, PD-L1 beads, CellTiter-Glo 96 h | 29,000 tested, under 10 active | AID 2316 | activation, % (test concentration not listed); call rule not given here;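 note: 0% = median vehicle wells and 100% = positive control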
Hedgehog inh – blocks Sonic Hedgehog signaling; Shh-LIGHT2 Gli-luciferase reporter, 30 h; inhibition, % (test concentration not listed); 22,000 compounds, 2.1% hits;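 active = mean inhibition across valid replicates above about 65%, limit read from the data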;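 note: pathway switched on by Shh-conditioned medium diluted 1 in 25 in low serum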
NOMO-1 viab – STK33 inhibitor candidate reducing NOMO-1 cell viability. inhibition, % (concentration not given with the values). NOMO-1 AML viability, CellTiter-Glo luminescence, 72 h. AID 2330. 37,000 compounds, 7.5% hits; in the data active = inhibition above about 80%
* marks the source's active call; other numbers are inactive results; ? = inconclusive; . = not tested or not shown. A selection: hits, their analogues and other compounds. The true share with any hit is near 7.7%.

SMILES	PD-1 reverse act	Hedgehog inh	NOMO-1 viab
O=C(CN1C(=O)c2cccc3cccc1c23)NCc1ccco1	.	.	32
CCC(=O)Nc1ccc2c(c1)N(CC)C(C)(C)CC2C (configuration not stated)	1	29	99*
C[C@H](CO)N1C[C@H](C)[C@@H](CN(C)Cc2ccc(-c3ccccc3)cc2)Oc2c(NC(=O)Nc3ccc(F)cc3)cccc2C1=O	0	-2	36
Cc1ccc(S(=O)(=O)N(C)C[C@H]2Oc3c(NC(=O)NC4CCCCC4)cccc3C(=O)N([C@H](C)CO)C[C@H]2C)cc1	-1	-3	41
CCOC(=O)CSc1nncc(=O)[nH]1	0	-10	23
O=C(CSc1nnc(-c2ccccc2O)n1-c1ccccc1)NC1CCCCC1	1	.	25
O=c1oc(-c2cccc(Cl)c2)nc2c1cnn2-c1ccccc1	-1	-8	115*
Cn1c(SCC(=O)n2c3c(c4ccccc42)CCCC3)nnc1-c1ccccc1	1	.	5
C[C@@H]1CN([C@@H](C)CO)C(=O)c2cccc(NC(=O)c3ccc(-c4nccs4)cc3)c2O[C@@H]1CN(C)Cc1ccc(C(F)(F)F)cc1	-6	62	88*
COc1cc(O[C@@H]2O[C@H](CO[C@H]3OC[C@](O)(CO)[C@H]3O)[C@@H](O)[C@H](O)[C@H]2O)cc(OC)c1OC	2	1	65
C[C@@H]1CN([C@@H](C)CO)C(=O)Cc2cc(NC(=O)Cc3ccccc3)ccc2O[C@@H]1CN(C)Cc1ccc(Cl)c(Cl)c1	-5	.	108*
C[C@@H]1CN([C@H](C)CO)C(=O)c2cccc(NC(=O)Nc3ccc(C(F)(F)F)cc3)c2O[C@@H]1CN(C)C(=O)NC1CCCCC1	-6	-53	117*
CCOC(=O)c1ccc(NC(=O)CSc2nc3ccc(C)cc3[nH]2)cc1	-2	.	41
CC/C=C\C[C@@H]1C(=O)C=C[C@@H]1CCCCCCCC(=O)O	-8	37	117*
CC(C)c1ccc(NN2C(=O)CC(c3ccccc3)C2=O)cc1 (configuration not stated)	-1	-51	46
C[C@H](CO)N1C[C@H](C)[C@@H](CN(C)S(=O)(=O)c2ccc(Cl)cc2)Oc2c(NC(=O)c3ccncc3)cccc2C1=O	0	-1	16
CC[n+]1ccc(C)c2cc(C(F)(F)F)ccc21	1	.	20
C[C@]12CCC3c4ccc(O)cc4CC[C@H]3C1CC[C@H]2O (some centres not stated)	-2	5	96*
CCCC(O)/C(=C/C1=C(C(=O)CC(CC(=O)O)OC(N)=O)C(=O)c2cccc(O)c2C1=O)CC(C(=O)O)[N+](C)(C)C (configuration not stated)	-16	44	108*
O=C(CC1(O)C(=O)N(Cc2ccccc2)c2ccc(Cl)cc21)c1ccc2c(c1)OCCO2 (configuration not stated)	1	.	26
O=C(COc1ccc(Cl)cc1Cl)Nc1cccc(-c2nnc(-c3ccccc3)o2)c1	-7	.	114*
Cc1ccc(OC(=O)OCSc2nn[nH]n2)cc1	-10	?	119*
C[C@H](CO)N1C[C@H](C)[C@@H](CN(C)Cc2ccc3c(c2)OCO3)Oc2c(NC(=O)Nc3ccc(F)cc3)cccc2C1=O	-4	-44	72
COc1ccc(C(C)C)cc1S(=O)(=O)n1nnc2ccccc21	0	.	-2
Cc1ccc2nsnc2c1NC(=O)COc1ccc([N+](=O)[O-])cc1	-2	.	27

Bioassay records from PubChem.
